Experimental data taken from PubChem BioAssay (Tox21).
Records with an inconclusive call do not appear. Calls of active or inactive are those of the source. Unless noted, the call rests on the fitted dose curve; in most records, active means well fitted curve in the direction sought with a large enough effect in the repeat runs; inconclusive means weak or mixed curves; inactive means no such curve, though single readings can be large; an effect the other way counts as inactive or inconclusive.

Legend:
[1] = qHTS assay for small molecule agonists of the p53 signaling pathway (AID 651631; calls by dose curve; further: nearly all actives have a fitted effect of over 15% in size)
How it was run: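 HCT-116 cells carrying a beta-lactamase reporter under p53 response elements were dosed with compound for 16 h at 37 °C. LiveBLAzer B/G FRET substrate was then added for 2 h at room temperature, and fluorescence intensity was read to detect pathway agonism.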

[2] = qHTS assay for small molecules that induce genotoxicity in human embryonic kidney cells expressing luciferase-tagged ATAD5 (AID 651632); further: nearly all actives have a fitted effect of over 15% in size
How it was run: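 HEK293T cells carrying a luciferase reporter tagged to ATAD5 were exposed to compound or DMSO vehicle for 16 hr at 37C, 5% CO2. Amplite was added, and after 30 min at room temperature luciferase activity was read as a marker of ATAD5 induction.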

[3] = qHTS assay for small molecule agonists of the p53 signaling pathway - cell viability (AID 651633; calls by dose curve;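 further: p53RE-bla HCT reporter cells with a stable beta-lactamase p53 reporter; series mostly up to about 83 µM; nearly all actives have a fitted effect of over 30% in size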)
How it was run: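 Viability counter-read: CellTiter-Glo luminescence (30 min, room temperature) in the same p53RE-bla plates. These plates had been exposed to compounds for 16 h at 37 C.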

[4] = qHTS assay for small molecules that induce genotoxicity in human embryonic kidney cells expressing luciferase-tagged ATAD5 - cell viability (AID 651634; calls by dose curve; further: nearly all actives have a fitted effect of over 25% in size)
How it was run: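 HEK293T cells expressing luciferase-tagged ATAD5 were exposed to compound or DMSO for 15.5 hr at 37C, 5% CO2. Viability was then read as live-cell protease activity by CellTiter-Fluor fluorescence after 30 min at 37C.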

[5] = qHTS assay to test for compound auto fluorescence at 590 nm (red) in HepG2 cells (AID 720674)
How it was run: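 Red autofluorescence (Ex/Em 540/590 nm, Rose Bengal sodium equivalents) was measured in HepG2 cells, 2,000 per well in MEM plus 10% FBS, plated overnight at 37 C. Readings were taken 1 hr after adding 23 nL compound or DMSO, at 37 C and 5% CO2.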

[6] = qHTS assay to test for compound auto fluorescence at 535 nm (green) in HepG2 cells (AID 720675)
[7] = qHTS assay to test for compound auto fluorescence at 460 nm (blue) in HEK293 cells (AID 720678)
How it was run: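 HEK293 cells (2,000 per well, medium with 10% dialyzed FBS) attached for 4-5 hr at 37C, then received compound and stood overnight at 37C, 5% CO2. Blue fluorescence was read at Ex/Em 405/460 nm and expressed relative to triamterene.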

[8] = qHTS assay to test for compound auto fluorescence at 590 nm (red) in HEK293 cells (AID 720679)
How it was run: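 HEK293 cells (2,000/well, medium with 10% dialyzed FBS) attached for 4-5 hr at 37C, received 23 nL compound and were incubated overnight at 37C, 5% CO2. Red fluorescence was then read at 540/590nm Ex/Em, referenced to Rose Bengal sodium.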

[9] = qHTS assay for small molecule disruptors of the mitochondrial membrane potential - cell viability (AID 720634; calls by dose curve;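 further: human HepG2 liver cancer cells; series mostly up to about 83 µM; nearly all actives have a fitted effect of over 20% in size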)
How it was run: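 HepG2 cells seeded overnight at 37 C, then exposed to compound or DMSO for 1 hr at 37 C, 5% CO2. m-MPI dye added, then CellTiter-Glo for 30 min at room temperature; viability read as ATP luminescence.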
On the % scale 0 is the no-effect control and ±100 the full control effect.

CCO[Si](CCCN=C=O)(OCC)OCC
inactive: Potency [1] | Potency [2] | Potency [3] | Potency [4] | outcome [5] | outcome [6] | Potency [7] | outcome [8]

CCCCCCCCC=O
inactive: Potency [1] | Potency [2] | Potency [3] | Potency [4] | Potency [9] | outcome [5] | outcome [6] | Potency [7] | outcome [8]

N#CCN(CC#N)CCN(CC#N)CC#N
inactive: Potency [1] | Potency [2] | Potency [3] | Potency [4] | Potency [9] | outcome [5] | outcome [6] | Potency [7] | outcome [8]

CCC(=O)Nc1cccc(N)c1
inactive: Potency [1] | Potency [2] | Potency [3] | Potency [4] | Potency [9] | outcome [5] | outcome [6] | Potency [7] | outcome [8]

CCCC(C)C(=O)O (stereo unspecified)
inactive: Potency [1] | Potency [2] | Potency [3] | Potency [4] | Potency [9] | outcome [5] | outcome [6] | outcome [8]

O=[N+]([O-])c1ccc(CCO)cc1
inactive: Potency [1] | Potency [2] | Potency [3] | Potency [4] | Potency [9] | outcome [5] | outcome [6] | Potency [7] | outcome [8]

COC(=O)[C@H]1[C@H]2C[C@@H]3c4[nH]c5cc(OC)ccc5c4CCN3C[C@H]2C[C@@H](OC(=O)COc2ccc(OC)cc2)[C@@H]1OC
inactive: Potency [1] | Potency [2] | Potency [3] | Potency [4] | Potency [9] | outcome [5] | outcome [6] | Potency [7] | outcome [8]

OCC(CO)(CO)COCC(CO)(CO)CO
inactive: Potency [1] | Potency [2] | Potency [3] | Potency [4] | Potency [9] | outcome [5] | outcome [6] | Potency [7] | outcome [8]

CCC(C)OC(=O)N1CCCCC1CCO (stereo unspecified)
inactive: Potency [1] | Potency [2] | Potency [3] | Potency [4] | Potency [9] | outcome [5] | outcome [6] | Potency [7] | outcome [8]

Oc1cc(O)c2c(c1)O[C@H](c1ccc(O)c(O)c1)[C@H](O)C2
inactive: Potency [1] | Potency [2] | Potency [3] | Potency [4] | Potency [9] | outcome [5] | outcome [6] | Potency [7] | outcome [8]

OCC(O)[C@@H](O)[C@H](O)[C@H](O)CO[C@H]1O[C@H](CO)[C@@H](O)[C@H](O)[C@H]1O (stereo partly specified)
inactive: Potency [1] | Potency [2] | Potency [3] | Potency [4] | Potency [9] | outcome [5] | outcome [6] | Potency [7] | outcome [8]

O=C(O)/C=C/c1ccc(Cn2ccnc2)cc1
inactive: Potency [1] | Potency [2] | Potency [3] | Potency [4] | Potency [9] | fluorescence, relative to Rose Bengal [5] 0.61% [at 18.6 µM] | fluorescence, % of fluorescein control [6] 0.0058% [at 18.6 µM] | fluorescence, % of triamterene [7] -0.0046% [at 18.6 µM] | fluorescence, % of fluorescent control [8] -0.336% [at 18.6 µM]
